# Measurements: PubChem BioAssay AID504332 (National Center for Advancing Translational Sciences (NCATS), 2011)
# “And” between values parts separate entries of the source, which are not always exact repeats. Identical values can stand only once. Hit rate of the full screen: of about 350,000 compounds, about 31,000 (8.9%) were called active. A call without a number means that no potency is given here. Roughly 15% stayed inconclusive and do not appear here. Calls follow the shape of the dose curve; as a rule, active = well fitted inhibition curve with a large enough effect; inconclusive = small, poorly fitted or top-dose-only effect; inactive = no such curve, though single readings can be large or run the other way. For the sample, actives were picked, then their nearest neighbours and some compounds at random. Some structures have more than one record in an assay (separate samples or runs), and their calls can disagree.
# Target: Histone-lysine N-methyltransferase EHMT2 (Homo sapiens) (UniProt Q96KQ7)
# Sequence (Q96KQ7 913-1193 limits assumed): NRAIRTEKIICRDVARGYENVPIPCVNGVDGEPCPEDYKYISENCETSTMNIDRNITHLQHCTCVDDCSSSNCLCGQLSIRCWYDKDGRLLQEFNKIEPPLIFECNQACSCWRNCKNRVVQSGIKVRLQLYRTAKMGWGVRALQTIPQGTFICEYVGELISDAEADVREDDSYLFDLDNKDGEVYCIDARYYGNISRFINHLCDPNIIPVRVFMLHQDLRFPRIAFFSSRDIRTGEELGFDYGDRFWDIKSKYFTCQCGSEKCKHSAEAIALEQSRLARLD
# Test: qHTS Assay for Inhibitors of Histone Lysine Methyltransferase G9a; also: nearly all actives have a fitted effect of over 75% in size
# Conditions: G9a H3K9 monomethylation, AlphaScreen, 2 h; series mostly up to 59 µM
# How it was run: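 Enzyme 20 nM + cpd, 15 min RT; add b-H3K9 pep 500 nM / SAM 20 uM; 2 h RT; anti-H3K9me1 Ab 0.5 ug/mL + SA donor / anti-rabbit acceptor beads 20 ug/mL each, 10 min; AlphaScreen read.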
# Potency is read from the fitted curve at half-maximal effect.
Structure (SMILES),Potency,"activity, negative = inhibition"
CCOc1ccc(N=Cc2c(O)n(-c3cccc(C)n3)c(=O)c3ccccc23)cc1,inactive,
CCC1(CC)NC(=O)N(CC(=O)OCC(=O)c2cc(C)c(C)cc2C)C1=O,inactive,
NC(=O)CC[C@@H]1NC(=O)[C@H](CO)NC(=O)c2cc([N+](=O)[O-])cc(I)c2NCC[C@@H](C(N)=O)NC1=O,10 µM (active),
CCOC(=O)c1ccc(CN(Cc2ccccc2)S(=O)(=O)c2ccc(Cl)cc2)cc1,inactive,
Cc1csc(NC(=O)CSc2ccc(-c3ccc(F)cc3)nn2)n1,inactive,
Cc1cccn2c(=O)nc(SCC(=O)NCc3ccccc3Cl)nc12,inactive,
CCOC(=O)CSc1nc2ccc(C)cc2[nH]1,inactive,
O=C(Nc1ccc(O)c(-c2nc3ccccc3o2)c1)c1ccc(-c2cccc(Cl)c2)o1,inactive,
CCCn1c(=N)c(C(=O)NCc2ccccc2)cc2c(=O)n3cccc(C)c3nc21,inactive,
O=C(CSc1oc(-c2ccco2)nc1S(=O)(=O)c1ccc(Cl)cc1)c1ccccc1,inactive,
COc1ccc(C2CC(=O)Oc3ccc(C(C)(C)C)cc32)cc1 (stereo unspecified),inactive and 44.7 µM (active),
COc1ccccc1-n1c(SCC(=O)O)nc2sc3c(c2c1=O)CCC3,inactive,
COc1cc(-c2nnn(CC(=O)NCc3ccccc3)n2)cc(OC)c1OC,inactive,
Cc1ccc(S(=O)(=O)CCC(=O)OCC(=O)N(C)C2CCS(=O)(=O)C2)cc1 (stereo unspecified),inactive,
Brc1ccccc1C1Nc2cccc3cccc(c23)N1,44.7 µM (active),
CC(C)[C@@H]1COC(c2cccc(C3=N[C@H](C(C)C)CO3)c2)=N1,inactive,
Oc1ccccc1N1CCN(C(=S)NCc2ccccc2)CC1,31.6 µM (active),
Cc1ccc(/C=N/NC(=O)CSc2nc3ccccc3o2)cc1,inactive,
Cc1ccccc1CN1C[C@@H]2C[C@@H](c3cn(C)nc3-c3ccccc3)N3CCC[C@@]23C1=O,10 µM (active),
COc1cccc(C2c3[nH]c4ccccc4c3CCN2Cc2cccc(C)n2)c1 (stereo unspecified),44.7 µM (active),
COc1cccc(NC(=O)CSc2nnc(-c3cccnc3)o2)c1,inactive,

Structure (SMILES),Potency,"activity, negative = inhibition"
COc1ccc(/C=C(\C#N)C(=O)OCC(=O)N(C)C2CCS(=O)(=O)C2)cc1 (stereo unspecified),inactive,
Cc1ccc(C(=O)N/N=C\c2cc(Br)c(Br)o2)cn1,50.1 µM (active),
O=C(c1ccncc1)N1CCN(S(=O)(=O)c2cc(C(F)(F)F)cc(C(F)(F)F)c2)CC1,inactive,
COC(=O)c1cc(NC(=O)CCc2c(C)nc3c4c(C)cc(C)nc4nn3c2C)cc(C(=O)OC)c1,inactive,
CCOC(=O)c1cc2ccccc2n1CC(=O)c1ccccc1,inactive,
COc1ccc(CCNC(=O)COC(=O)c2cc(=O)c3ccccc3o2)cc1,,21.3% [at 12.7 µM] (inactive)
CN(C)[C@@H]1C(=O)C(C(N)=O)=C(O)[C@@]2(O)C(=O)C3=C(O)c4c(O)ccc(Cl)c4[C@@H](O)[C@H]3C[C@@H]12,7.94 µM (active),
O=C(Cc1ccc(S(=O)(=O)N2CCOCC2)s1)NCCOc1ccccc1F,,-25.9% [at 12.7 µM] (inactive)
COc1cccc(NC(=O)CN(C)C(=O)Cc2ccc(Cl)cc2Cl)c1,,1.78% [at 102 µM] (inactive)
COc1ccc(OCC(=O)NNC(=O)c2cccc(C)c2)cc1,inactive,
Cc1ccnc(NS(=O)(=O)c2ccc(NC(=O)c3ccc(S(=O)(=O)N(C)C)cc3)cc2)n1,inactive,
COc1ccc(CNC(=O)C(Cc2ccccc2)n2cccc2)cc1 (stereo unspecified),inactive,
COc1cccc(OC)c1C(=O)Nc1nnc(C(C)C)s1,,-41.9% [at 102 µM] (inactive)
Cc1ccc2c(=O)cc(C(=O)Nc3sc4c(c3C(=O)NCc3cccnc3)CCCC4)oc2c1,inactive,
Cc1nnc(SCC(=O)N2CCc3ccccc32)n1-c1ccccc1,inactive,
O=C1CC(c2ccccc2)CC(O)=C1C=NCCN1CCOCC1 (stereo unspecified),12.6 µM (active),
NC(=O)CSc1nc2c(oc3ccccc32)c(=O)n1Cc1ccccc1,inactive,
O=S(=O)(ON(c1ccccc1)S(=O)(=O)c1ccccc1)c1ccccc1,inactive,
Brc1ccc(CSc2ccc(-c3ccco3)nn2)cc1,inactive,
COc1cc(C2NC(=O)NC(c3ccccc3)=C2C(C)=O)c(Br)cc1OCC(N)=O (stereo unspecified),inactive,
CNC(=S)N1CCN(c2ccccn2)CC1,inactive,

Structure (SMILES),Potency,"activity, negative = inhibition"
COc1cc(OC)c(NC(=O)c2nc(-c3ccncc3)no2)cc1Cl,inactive,
FC(F)(F)c1cccc(Nc2ncnc3ccccc23)c1,,8.16% [at 12.7 µM] (inactive)
O=C(NCCCO)C(=O)Nc1c2c(nn1-c1ccc(F)cc1)CSC2,11.2 µM (active),
Brc1ccc(OCCn2ccnc2)cc1,inactive,
Cc1ccc(C)c(NC(=S)NNC(=S)Nc2ccc(C(C)C)cc2)c1,31.6 µM (active),
COc1ccc(/C(O)=C2/C(=O)C(=O)N(CCCN(C)C)C2c2ccccc2)cc1OC (stereo unspecified),inactive,
CCOc1ccc(CN2CCN(Cc3ccc4cc(F)ccc4n3)CC2CCO)cc1 (stereo unspecified),,1.12% [at 102 µM] (inactive)
CC(Sc1nnc(-c2cccs2)n1C1CC1)C(=O)NCC1CCCO1 (stereo unspecified),,29.1% [at 12.7 µM] (inactive)
CN1CCN(CC(=O)Nc2sc3c(c2C#N)CCC(C(C)(C)C)C3)CC1 (stereo unspecified),,2.75% [at 12.7 µM] (inactive)
COc1ccccc1N(C(=O)Cn1nnc2ccccc21)C(C(=O)NCc1ccco1)c1ccc(C)o1 (stereo unspecified),50.1 µM (active),
Cc1cccc(-c2nc(Nc3ccc(O)cc3)c3ccccc3n2)c1,,9.03% [at 12.7 µM] (inactive)
Cc1cc(F)ccc1NC(=O)C(C)n1c2ccccc2c2nc(=O)cc(C)n21 (stereo unspecified),inactive,
O=C(CSc1nnc(Nc2ccccc2)s1)Nc1cccnc1Cl,,-22.7% [at 102 µM] (inactive)
COc1ccc(-c2nc(S(=O)(=O)c3ccccc3)c(N3CCCCC3)o2)cc1,inactive,
CC(=O)c1c(C)[nH]c(C(=O)COC(=O)CCOc2ccc(C)cc2)c1C,inactive,
COc1ccccc1CNC(=O)c1ccc(CS(=O)c2ccccc2Cl)o1 (stereo unspecified),inactive,
COc1ccc([N+](=O)[O-])cc1-c1nc2ccccc2nc1-c1ccccc1,,7.8% [at 0.501 µM] (inactive)
CN(CC(=O)Nc1cccc(F)c1)C(=O)C1=COCCO1,inactive,
CCOC(=O)N1CCN(CC(=O)n2c(C)c(C)c3ccccc32)CC1,12.6 µM (active),
